Test results: the supplement of paper PMC11383364
“And” between values parts separate entries of the source, which are not always exact repeats. Equal values may be shown once. ± gives the standard deviation of the averaged measurements.

Tested on: SUM149
Test: percent difference in area under dose-response curve of relative cell number, RPMI vs HPLM; higher = drug relatively more effective in HPLM than RPMI (negative = less effective in HPLM)
Details: treatment time: 72 h; dose range: 10-point, 1 nM to 20 µM; media compared: RPMI vs HPLM

SMILES | percent difference in area under dose-response curve
CC[C@H](CO)Nc1nc(NCc2ccccc2)c2ncn(C(C)C)c2n1 [Roscovitine] | -1.29%
CS(=O)(=O)N1CCN(Cc2cc3nc(-c4cccc5[nH]ncc45)nc(N4CCOCC4)c3s2)CC1 | -4.07%
Cc1cc2c(C(=O)NC[C@H](C)c3ccccc3)c(O)c(O)cc2c(O)c1-c1c(C)cc2c(C(=O)NC[C@H](C)c3ccccc3)c(O)c(O)cc2c1O [Sabutoclax] | -9.94%
Cc1[nH]c(/C=C2\C(=O)Nc3ccc(S(=O)(=O)Cc4c(Cl)cccc4Cl)cc32)c(C)c1C(=O)N1CCC[C@@H]1CN1CCCC1 | -10.1%
COc1cc2c(Oc3ccc4[nH]c(C)cc4c3F)ncnc2cc1OCCCN1CCCC1 [Cediranib] | 1%
O=C(O[C@@H]1Cc2c(O)cc(O)cc2O[C@@H]1c1cc(O)c(O)c(O)c1)c1cc(O)c(O)c(O)c1 [_Epigallocatechin_gallate] | 3.46%
COC(=O)Nc1nc2cc(C(=O)c3cccs3)ccc2[nH]1 [Nocodazole] | -17.2%
C[C@@H](O[C@H]1OCCN(Cc2n[nH]c(=O)[nH]2)[C@H]1c1ccc(F)cc1)c1cc(C(F)(F)F)cc(C(F)(F)F)c1 [Aprepitant] | -2%
Cc1ccc(NC(=O)c2ccc(CN3CCN(C)CC3)cc2)cc1Nc1nc(-c2cccnc2)cs1 [Masitinib] | -3.29%
Cn1c(=O)c(F)c(Nc2ccc(I)cc2F)c2c(=O)n(C[C@@H](O)CO)cnc21 | -12.9%
CC(C)c1cc(C(C)C)c(CC(=O)NS(=O)(=O)Oc2c(C(C)C)cccc2C(C)C)c(C(C)C)c1 [Avasimibe] | -0.523%
N[C@H](C(=O)O)[C@@H]1CC(Cl)=NO1 [Acivicin] | 9.22%
c1ccc(Cn2nnc3c(Sc4nc5ccccc5o4)ncnc32)cc1 | 0.823%
N#Cc1c(NC(=O)c2cccc3ccccc23)sc2c1CCCC2 [JNK_Inhibitor_IX] | -13.1%
Nc1nc2c(c(=O)[nH]1)C[C@@H](CCc1ccc(C(=O)N[C@@H](CCC(=O)O)C(=O)O)cc1)CN2 [Lometrexol] | -68%
Cc1cc2c(F)c(Oc3ncnn4cc(OC[C@@H](C)O)c(C)c34)ccc2[nH]1 [Brivanib] | -2.59%
CC[C@]1(O)C[C@H]2CN(CCc3c([nH]c4ccccc34)[C@@](C(=O)OC)(c3cc4c(cc3OC)N(C=O)[C@H]3[C@@](O)(C(=O)OC)[C@H](OC(C)=O)[C@]5(CC)C=CCN6CC[C@]43[C@@H]65)C2)C1 [Vincristine] | -16.7%

SMILES | percent difference in area under dose-response curve
Nc1nc(Nc2ccc(S(N)(=O)=O)cc2)nn1C(=O)c1c(F)cccc1F | -1.01%
Oc1ccc(Nc2nc(-c3ccc(Cl)cc3)cs2)cc1 | 6.02%
Clc1ccc(Nc2nnc(Cc3ccncc3)c3ccccc23)cc1 [Vatalanib_2HCl] | -4.56%
CCc1nc(N)nc(N)c1-c1ccc(Cl)cc1 [Pyrimethamine] | 33.6%
C[C@H](NC(=O)Cc1cc(F)cc(F)c1)C(=O)N[C@@H]1C(=O)N(C)c2ccccc2-c2ccccc21 | 8.45%
S=C(NCc1ccc2c(c1)OCO2)N1CCN(c2ncnc3c2oc2ccccc23)CC1 [Amuvatinib] | 1.06%
CC1(C)CCC(c2ccc(Cl)cc2)=C(CN2CCN(c3ccc(C(=O)NS(=O)(=O)c4ccc(N[C@H](CCN5CCOCC5)CSc5ccccc5)c(S(=O)(=O)C(F)(F)F)c4)cc3)CC2)C1 | -1.13% and -0.0577%
O=C1c2c(O)ccc(O)c2C(=O)c2c(NCCNCCO)ccc(NCCNCCO)c21 [Mitoxantrone_HCl] | -32.7%
CCCc1cc(-c2nc(-c3ccc(C)cc3)cs2)ccn1 [Fatostatin_A] | -2.81%
Cc1c(C(=O)Nc2ccc(N3C[C@@H](C)O[C@@H](C)C3)nc2)cccc1-c1ccc(OC(F)(F)F)cc1 | -7%
CCNC(=O)c1noc(-c2cc(C(C)C)c(O)cc2O)c1-c1ccc(CN2CCOCC2)cc1 | -30%
O=S(=O)(N=Cc1c(O)ccc2ccccc12)c1cccs1 | -2.44%
Cc1ccc(-c2cc(C(F)(F)F)nn2-c2ccc(S(N)(=O)=O)cc2)cc1 [Celecoxib] | 1.54 ± 3%
CCC(C)n1ncn(-c2ccc(N3CCN(c4ccc(OCC5COC(Cn6cncn6)(c6ccc(Cl)cc6Cl)O5)cc4)CC3)cc2)c1=O (centres undefined) [Itraconazole] | -12%
CS(=O)(=O)c1cccc(CNc2nc(Nc3ccc4c(c3)CCC(=O)N4)ncc2C(F)(F)F)c1 | -3.53%
C=CC(=O)Nc1cc(Nc2nccc(-c3cn(C)c4ccccc34)n2)c(OC)cc1N(C)CCN(C)C | 1.9%
C=CCN(C)CCCCCCOc1ccc(C(=O)c2ccc(Br)cc2)c(F)c1 | -0.097%
